This is a sample that favours compounds with a hit; in the whole collection about 4.7% have one here.
TROY signal inh: blocks TROY-dependent signaling in reporter cells | inhibition, % at 10 µM | Q293 LMP1-TROYcd NF-kB luciferase reporter, 4 h | 360,000 compounds, 0.98% hits;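 active = compounds whose plate-normalised and pattern-corrected inhibition of the luciferase reporter signal at the single screening dose is 50% or more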
EBV LMP1 NFkB: reduces LMP1-driven NF-kappaB luciferase signal; LMP1-induced NF-kappaB luciferase reporter cells, luminescence; inhibition, % at 12.5 µM; 350,000 compounds, 0.69% hits; in the data active = inhibition above about 41%; inconclusive = no clear call, values can overlap the other calls
HSF-1 act: increases HSF-1 driven luciferase reporter signal | NIH3T3-HGL HSF-1 luciferase reporter, MG132, 8 h; 100% = twice DMSO control signal | activation, % at 9 µM | 300,000 compounds, 1.7% hits;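 active = mean replicate activation of at least 50% with a set share of replicates each reaching 50%; inconclusive = only one of those two conditions met; inactive = mean below 50% and too few replicates reaching it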
HSP90 inh: inhibitors of HSP90 luciferase refolding in rabbit reticulocyte lysate | luciferase refolding luminescence, 3 h | inhibition, % at 5.6 µM | 290,000 compounds, 0.91% hits | AID 1789;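 active = inhibition above the screen-wide mean plus 3 SD, computed separately per campaign, cut at about 16% in these data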;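 also: inhibitors lower the luminescence because luciferase stays unfolded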
TWEAK-Fn14 inh: blocks TWEAK-Fn14 interaction in a reporter cell assay | inhibition, % at 10 µM | TWEAK-stimulated Fn14 reporter cells, luciferase luminescence, 8 h | 360,000 compounds, 2% hits; in the data active = inhibition above about 50%
HSF1 inhib: HSF1 inhibition. NIH3T3-HGL HSE-luciferase, MG132-induced, luminescence 8 h; active compounds read low. activity change, negative = inhibition, % at 7.5 µM (by protocol). 300,000 compounds, 0.77% hits;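 active = more than half of replicate wells show activity change below -50%, luminescence cut by over half; inconclusive = some wells, but at most half, below -50%; inactive = no replicate well below -50%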;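 also: luciferase reports HSF-1 transcriptional activity via heat shock element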
Hits are given with their value; . = inactive; ? = inconclusive; / = not tested or not shown.

SMILES | TROY signal inh | EBV LMP1 NFkB | HSF-1 act | HSP90 inh | TWEAK-Fn14 inh | HSF1 inhib
C#CCOCCOCCOCCNc1nc(N2CCN(C(=O)CCCCCCCCCCNC(=O)Cn3cc(C[C@@H](C)O)nn3)CC2)nc(N2CCN(C(=O)CCCCCCCCCCNC(=O)[C@@H]([C@H](C)CC)n3cc(CCCCCN)nn3)CC2)n1 | 68 | . | / | / | . | /
CCCCCn1c(NC(=O)c2ccco2)c(S(=O)(=O)c2ccc(C)cc2)c2nc3ccccc3nc21 | 65 | . | . | 16 | 67 | .
CCc1nc2ccc(C(=O)N3CCN(S(=O)(=O)CC)CC3)cn2c1N(CC)CCOC | . | / | / | / | . | /
NC(N)=NS(=O)(=O)c1ccc(NC(=S)NC(=O)c2ccncc2)cc1 | . | . | . | . | . | .
CCOC(=O)C1(C)CCN1C(=O)c1ccc(Cl)nc1 (stereo not given) | . | / | / | / | . | /
COc1ccc([C@H]2CC(=O)C=C(c3ccnc4ccc(Cl)cc34)C2)cc1 | . | . | / | / | 52 | /
O=C(OCC(O)C1OC(c2ccccc2)OC(COC(=O)c2ccccc2)C1O)c1ccccc1 (stereo not given) | . | / | / | / | . | /
O=C(NCCCSc1ccccc1)c1cc(Cl)ccc1O | . | . | . | . | 55 | .
Cc1c(C(=O)NCc2cccc(C(F)(F)F)c2)sc(=O)n1Cc1ccccc1F | . | / | / | / | . | /
C=CC[C@@H](CC(=O)N[C@H](CO)Cc1ccccc1)C(=O)N[C@H](COC(=O)[C@@H](CC=C)Cc1ccc(F)cc1)Cc1c[nH]c2ccccc12 | 69 | . | / | / | 66 | /
CC1(C(=O)NS(=O)(=O)c2cccc(C#N)c2)CCN1C(=O)C/C=C/c1ccccc1 (stereo not given) | . | / | / | / | . | /
Fc1cccc(Cl)c1Cn1nnc(-c2ccc3c(c2)OCO3)n1 | . | . | . | . | 54 | .
Cc1cc(C)n(C2CCCCC2OC(=O)c2ccccc2)n1 (stereo not given) | . | . | . | . | . | .
COc1ccc(-c2cc3ccc(OCC(C)=O)cc3oc2=O)cc1 | . | . | 62 | . | . | .
COc1ccc(/C=N/Nc2ccccn2)cc1OC | . | . | . | . | . | .
N/C(=N\OC(=O)COc1ccc(Br)cc1Cl)c1cccnc1 | . | . | 60 | . | . | .
Clc1ccccc1OCc1nnc(-c2ccccc2Br)o1 | . | . | . | . | . | .
CC(Sc1nc2ncc(Cl)cc2[nH]1)C(=O)Nc1ccccc1[N+](=O)[O-] (stereo not given) | . | . | / | / | . | /
Clc1ccc2c(NCc3ccccc3)ccnc2c1 | . | . | . | . | . | .
Fc1ccc(NC(=S)NCc2ccccc2)cc1 | . | . | . | . | 107 | .
Cn1ccc(C(=O)N/N=C/c2ccncc2)n1 | . | . | 78.2 | . | . | .
O=c1c2ccccc2nc(/C=C/c2ccc([N+](=O)[O-])o2)n1CCCO | . | 84 | . | . | . | .
COc1cccc(N2CCN(C(C)C(=O)NC34CC5CC(CC(C5)C3)C4)CC2)c1 (stereo not given) | . | . | . | . | 90.0 | .
O=C(Nc1nnc(SCC(=O)N2CCOCC2)s1)c1ccccc1 | 72.8 | . | . | . | 71.0 | .
O=C(O)c1ccc(N/N=C/c2ccc(F)c(F)c2)cc1 | . | . | . | . | 67 | .
SMILES | TROY signal inh | EBV LMP1 NFkB | HSF-1 act | HSP90 inh | TWEAK-Fn14 inh | HSF1 inhib
O=C(Nc1ccc2c(c1)CCC2)c1ccccc1Br | . | . | 54 | . | . | .
Cc1c(C(=S)Nc2ccccc2)cnn1-c1ccccc1 | . | . | 62 | . | . | .
COc1cc(-c2cnc3c(NC=O)cc(-c4ccsc4)cn23)cc(OC)c1OC | . | / | / | / | . | /
Cc1ccc(NC(=O)COC(=O)Cn2cnc3ccccc32)cc1S(=O)(=O)N(C)C | . | . | . | . | . | -82.6
COc1ccc(C2=NO[C@@H]3C(=O)N(C4CCCCC4)C(=O)[C@H]23)cc1OC | . | . | . | . | . | .
CC1(C)OC(=O)N(c2ccccc2)C12C=Cc1cc(Br)ccc1O2 (stereo not given) | . | . | . | . | . | .
CCOc1ccccc1C(=O)Nc1nnc(SCC(=O)N2CCOCC2)s1 | . | . | . | . | . | .
Cc1cccc(C)c1-n1nnnc1C1(C)CCC(=O)N1CC1CCCCC1 (stereo not given) | . | / | / | / | . | /
Cc1onc(-c2ccccc2)c1C(=O)N1CCC(C)(C(=O)NS(=O)(=O)C2CC2)C1 (stereo not given) | . | / | / | / | . | /
Cc1cc(=O)[nH]c(-n2ncc(C#N)c2N)n1 | . | . | 69 | . | . | .
CN(C)c1ccc(-c2nnn(CC(=O)Nc3ccc4c(c3)OCCO4)n2)cc1 | . | . | . | . | . | .

Source: PubChem BioAssay (several laboratories)
